Assay outcomes from PubChem BioAssay.
HTT ATP protect: cytoprotection in Huntington HTT-Q103 PC12 cell model | PC12 HTT-Q103 induced, cytoprotection, ATP luminescence, 40 h | AID 1471 | Potency, µM (top dose mostly 56.4 µM), without a hit: cytoprotection (ATP increase), hits mostly activators | hit rate 0.14% among 230,000; further: % of control where 0% means no effect; nearly all actives have a fitted effect of over 45% in size
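Readout: ATPlite luminescence (ATP level). Model: stable PC12, inducible Htt exon1 Q103-GFP. Inducer: tebufenozide, 100 nM final. Compounds: dose series. No G418 in medium.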
TGFb SMAD3 inh: TGF-b pathway inhibition; HepG2 CAGA-GFP TGF-b/SMAD3 reporter, GFP fluorescence, 18 h; TGF-beta stimulated, 500 pg/mL final; hit rate 1.2% among 410,000; AID 588855; Potency, µM (titrated, usually from 46.1 µM), without a hit: at the top dose activity, negative = inhibition, most hits filed as inhibitors; further: on the % scale 0 is the no-effect control and ±100 the full control effect; nearly all actives have a fitted effect of over 65% in size
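First, reporter cells (HEPG2 CAGA-GFP) rested 2 h at 37 degrees C. Next, compounds were pinned in and TGF-beta added to 500 pg/mL final. After 18 h, GFP was imaged per cell and summed per well.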
HTT aggregate: reduces HttQ103-GFP aggregates in PC12 cells. PC12 HttQ103-GFP aggregates, Acumen cytometry, 40 h. Potency, µM (highest dose often 46.1 µM), inactives show top-dose activity change, negative = inhibition, most hits filed as inhibitors. hit rate 1.1% among 220,000. AID 1688; further: on the % scale 0 is the no-effect control and ±100 the full control effect; nearly all actives have a fitted effect of over 60% in size
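Using laser scanning cytometry, GFP-positive aggregates were counted after lysis of PC12 cells induced with 100 nM tebufenozide to express HTT exon 1 Q103–GFP. Compounds were tested in titration.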
HepG2 viability: kills HepG2 cells in TGF-b inhibitor counter-screen. HepG2 CAGA-GFP viability, ATP luminescence, 18 h. Potency, µM (highest dose often 46.1 µM), inactives show at the highest dose activity change, negative = cytotoxicity, usual class: cytotoxic. AID 588856. hit rate 0.76% among 410,000
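HepG2 CAGA-GFP cells (1000/well, DMEM with 1% FBS) received compound, then TGF-beta at 500 pg/mL final, and were incubated 18 hours at 37 degrees C. Viability was read by CellTiter-Glo luminescence. Media-only wells were set as complete cell-killing and DMSO as no toxicity.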
ATXN2 expr inh: reduces ATXN2 reporter expression in HEK-293 cells; HEK-293 ATXN2-luciferase reporter, luminescence, 24 h; AID 1745845; hit rate 0.72% among 360,000; Potency, µM (top dose mostly 57 µM), for the others: top-dose activity change, negative = inhibition, usual class: inhibitors; further: on the % scale 0 is the no-effect control and ±100 the full control effect; nearly all actives have a fitted effect of over 55% in size
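ATXN2-luciferase reporter cells (luciferase flanked by upstream and downstream ATXN2 gene portions) were treated 24 h at 37 °C with compounds at up to 57 uM. SteadyGlo luminescence gave expression; GF-AFC fluorescence gave viability.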
S2 tox: reduces viability in counter-screen for ATXN expression inhibitors; AID 651635; Potency, µM (series often up to 56.7 µM), usual class: cytotoxic; S2 cells (HEK-293 line with an ATXN2-luciferase reporter) viability, CellTiter-Fluor protease fluorescence, 24 h; hit rate 0.49% among 400,000; further: nearly all actives have a fitted effect of over 40% in size
* hit, by the source's call; i = inactive; ? = inconclusive; . = no result given; ! = repeats disagree; [ ] = another dose, or the depositor's remark. In the library only some 2.8% were active in any assay of this set; here they are far more common. The call rests on the fitted dose curve; in most records, active means well fitted curve in the direction sought with a large enough effect; inconclusive means small, poorly fitted or top-dose-only effect, or another doubt; inactive means no such curve, though single readings can be large; an effect the other way counts as inactive or inconclusive. Potency means the concentration at half of the fitted maximal effect.

SMILES | HTT ATP protect | TGFb SMAD3 inh | HTT aggregate | HepG2 viability | ATXN2 expr inh | S2 tox
CN(C)c1ccc(/C=C/c2ccnc3c([N+](=O)[O-])cccc23)cc1 | . | -2% | . | -40% | . | .
COCCN1CCN(C(=O)c2cnn(-c3nccc(-c4ccco4)n3)c2C(C)C)CC1 | . | . | . | . | . | i
CCNC(=O)c1c(NC(=O)c2nc(SCC)ncc2Cl)sc2c1CCCC2 | . | 10% | . | 11% | . | .
CSc1ccc2cc(CNCc3ccccc3F)c(N3CCCC(CO)C3)nc2c1 (stereo not drawn) | . | . | . | . | . | i
COc1ccc(-c2csc(C(O)(c3ccccc3)C(F)(F)F)n2)cc1 (stereo not drawn) | . | ? | . | -78% | ? | ?
COc1ccc(CC(N)c2csc(NC(=O)Nc3ccccc3Cc3ccccc3)n2)cc1 (stereo not drawn) | . | ? | . | 22µM* | ? | ?
COc1ccc(OC)c(CNC(=O)C2CCCCN2S(=O)(=O)c2ccc(F)cc2)c1 (stereo not drawn) | . | 7.9µM* | . | -16% | -1% | i
c1ccc(C(CN2CCOCC2)c2ccccc2)cc1 | -7% | 18% | 15% | 4% | -9% | i
COc1cccc(NC(=O)Nc2nc(-c3ccc(OC)c(OC)c3)cs2)c1 | . | 11µM* | . | 16µM* | 3.2µM* | 8.9µM*
COc1ccc(Cl)cc1NC(=S)NCCC(c1ccccc1)c1ccccc1 | -10%[10 µM] | ? | ? | -34% | -19% | i
Oc1cccc(-c2c3nc(c(-c4cccc(O)c4)c4ccc([nH]4)c(-c4cccc(O)c4)c4nc(c(-c5cccc(O)c5)c5ccc2[nH]5)CC4)C=C3)c1 | . | . | . | . | -1% | 7.1µM*
Cc1occc1C(=O)N/N=C/c1ccc2c(c1)OCO2 | -17%[10 µM] | 0% | -14%[9.22 µM] | 11µM* | ? | i
COC(=O)c1nnn(-c2cccc(C)c2)c1C(=O)OC | . | ? | . | -34% | -6% | i
CC(=O)N1CCN(c2ccc(NC(=O)c3ccco3)cc2Cl)CC1 | . | 7% | . | -8% | 17% | i
C=CCC1(O)CCOc2ccccc21 (stereo not drawn) | -22% | . | . | . | . | .
CC1=C(C(=O)Nc2ccccc2)C(c2ccc(C)cc2)N=C(Nc2nc3ccccc3o2)N1 (stereo not drawn) | -63% | ? | ? | 11µM* | ? | ?
CN(C1=C(NC(=O)c2ccc(Cl)cc2)C(=O)c2ccccc2C1=O)c1ccccc1 | -73%[10 µM] | 13µM* | ? | -53% | ? | ?
CCCCNc1ccc(/C=C2\C=Cc3ccccc32)cc1 | . | -28% | . | -28% | . | .
COc1ccc(OC)c(CCNC(=O)c2cc3c(-c4ccccc4F)nn(C)c3s2)c1 | . | ? | . | -41% | 25µM* | ?
CCC(=O)OC1(C(C)=O)CCC2C3CCC4=CC(=O)CCC4(C)C3CCC21C (stereo not drawn) | . | -19% | . | 9% | 20µM* | ?
Cc1ccc2cc(CN(Cc3ccc(F)cc3)Cc3nnnn3C3CCCC3)c(=O)[nH]c2c1 | -6%[1.9 µM] | 19% | 25µM* | -26% | ? | .
Cc1ccc(C(C)(C)C)cc1S(=O)(=O)Nc1cccc(C(=O)N2CCN(c3ccccn3)CC2)c1 | . | 28µM* | . | -31% | 8% | i
CN(C)CCNC(=O)c1cccc2nc3cccc(F)c3nc12 | . | ? | . | -78% | 8.9µM* | ?
O=C(c1cccc(Cl)c1)c1nn(-c2ccccc2)c(=O)cc1C(F)(F)F | -60% | -9% | 17%[9.22 µM] | 9% | 25µM* | ?
Cc1cc(C)n(CC(O)Cn2c3ccccc3c3ccccc32)n1 (stereo not drawn) | -12% | -17% | -7% | -23% | -14% | i
O=C(O)Cn1cc(/C=N/Nc2ccc([N+](=O)[O-])cn2)c2ccccc21 | . | 1% | . | -17% | 2% | ?
